# Screens (PubChem BioAssay)
# MCF10A rereplic: A quantitative high throughput screen for small molecules that induce DNA re-replication in MCF 10a normal breast cells; Potency, µM (highest dose often 46.1 µM), for inactives: at the top dose activity, positive = re-replication, actives largely listed as activators; 2.9% of 350,000 active; MCF 10A DNA re-replication, Hoechst nuclear intensity, 48 h; AID 624296, 2012; further: % of control where 0% means no effect; nearly all actives have a fitted effect of over 50% in size
# SW480 rereplic: A quantitative high throughput screen for small molecules that induce DNA re-replication in SW480 colon adenocarcinoma cells | SW480 DNA re-replication, Hoechst DNA content imaging, 48 h | Potency, µM (titrated, usually from 46.1 µM), inactives show top-dose re-replication activation, most hits filed as activators | 1.8% of 340,000 active | AID 624297, 2012; further: % of control where 0% means no effect; nearly all actives have a fitted effect of over 55% in size
#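 SW480 cells exposed to compounds for 48 hr at 37 C, 5% CO2, then Hoechst-stained 40 min. Nuclear DNA content imaged by fluorescence scanning (405 nm excitation, 500-530 nm emission); re-replication scored as increased high-intensity nuclei.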
# PINK1 expr mod: A Quantitative High throughput Screen to Identify Chemical Modulators of PINK1 Expression; Potency, µM (doses to about 76.6 µM), for inactives: at the highest dose activation (PINK1 increase), hits mostly activators; 0.2% of 410,000 active; PINK1 immunofluorescence, high-content cytometry, 24 h; active means well fitted activation curve with a large enough effect; inconclusive means small, poorly fitted or top-dose-only effect; cell line not stated here; further: % of control where 0% means no effect; nearly all actives have a fitted effect of over 65% in size
#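 Cells are seeded, rested 12 hours, then given compound at five concentrations or DMSO for 24 hours. After fixation, blocking and antibody staining, PINK1 amount and mitochondrial localization are scored; CCCP serves as control.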
# ALOX12 inh: Primary qHTS assay for inhibitors of human arachidonate 12S-lipoxygenase (ALOX12): Round 2 | purified 12hLO, xylenol orange hydroperoxide absorbance | Potency, µM (top dose mostly 108 µM), without a hit: top-dose activity change, negative = inhibition, most hits filed as inhibitors | 1.1% of 580,000 active | AID 1671190, 2021; further: on the % scale 0 is the no-effect control and ±100 the full control effect
# Target sequence (P18054 whole entry, looked up): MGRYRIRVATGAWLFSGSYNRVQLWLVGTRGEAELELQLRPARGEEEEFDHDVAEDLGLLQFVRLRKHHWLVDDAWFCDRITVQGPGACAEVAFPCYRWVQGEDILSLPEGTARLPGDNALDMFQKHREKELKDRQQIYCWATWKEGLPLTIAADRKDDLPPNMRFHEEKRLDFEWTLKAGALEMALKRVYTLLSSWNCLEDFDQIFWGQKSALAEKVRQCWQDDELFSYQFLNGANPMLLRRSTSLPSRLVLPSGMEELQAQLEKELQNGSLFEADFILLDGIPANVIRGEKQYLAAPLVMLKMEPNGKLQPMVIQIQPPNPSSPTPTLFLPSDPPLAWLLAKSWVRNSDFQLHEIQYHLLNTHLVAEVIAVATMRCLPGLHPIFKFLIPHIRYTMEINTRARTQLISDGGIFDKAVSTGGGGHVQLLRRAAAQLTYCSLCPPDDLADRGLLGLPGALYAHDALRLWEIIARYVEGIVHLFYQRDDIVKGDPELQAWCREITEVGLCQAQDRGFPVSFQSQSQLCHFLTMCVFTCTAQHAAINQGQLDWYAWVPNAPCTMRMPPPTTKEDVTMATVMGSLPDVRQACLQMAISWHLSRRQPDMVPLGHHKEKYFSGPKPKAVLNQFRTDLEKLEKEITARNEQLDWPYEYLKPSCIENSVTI
#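 Hydroperoxide product was detected by ferrous iron/xylenol orange as the 573 to 405 nm absorbance ratio. Arachidonic acid at 40 uM (final) was turned over for 30 min at room temperature by 150 nM human 12hLO, pH 7.0 Hepes buffer, after 15 min compound preincubation.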
# KB-3-1 tox: qHTS assay for MDR1-selective chemotherapeutics: Primary screen using the parental adenocarcinoma cell KB-3-1. KB-3-1 viability, CellTiter-Glo ATP luminescence, 72 h. Potency, µM (top dose mostly 46.1 µM), hits mostly cytotoxic. 1.4% of 400,000 active. AID 1347075, 2019; further: on the % scale 0 is the no-effect control and ±100 the full control effect; nearly all actives have a fitted effect of over 60% in size
#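 Parental KB-3-1 viability, qHTS format: 72 h compound exposure, 37 °C; CellTiter-Glo; media-only wells and DMSO plates as controls; concentration-effect fits on corrected data.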
# KB-V1 MDR tox: qHTS assay for MDR1-selective chemotherapeutics: Primary screen using the drug-selected MDR subline cells KB-V1; KB-V1 MDR cells viability, CellTiter-Glo, 72 h; Potency, µM (doses to about 46.1 µM), most hits filed as cytotoxic; 3.4% of 400,000 active; AID 1347076, 2019; further: on the % scale 0 is the no-effect control and ±100 the full control effect; nearly all actives have a fitted effect of over 60% in size
#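 KB-V1 MDR subline cells in DMEM (phenol-red free, 10% FBS) exposed to compounds in qHTS concentration series for 72 h at 37 degrees C. Viability read by CellTiter-Glo luminescence; concentration-effect curves fitted after normalization and correction.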
# Starred values were filed as active, the others as inactive; i = inactive; u = inconclusive; x = no result shown; [ ] = another dose, or the depositor's remark. The list is not random: actives were taken first. Their share in the collection is about 5.8%. Unless noted, the call rests on the fitted dose curve; in most records, active means well fitted curve in the direction sought with a large enough effect; inconclusive means small, poorly fitted or top-dose-only effect, or another doubt; inactive means no such curve, though single readings can be large; an effect the other way counts as inactive or inconclusive. Potency means the concentration at half of the fitted maximal effect.
SMILES,MCF10A rereplic,SW480 rereplic,PINK1 expr mod,ALOX12 inh,KB-3-1 tox,KB-V1 MDR tox
O=C(Oc1ccc2ccccc2c1)C1(c2ccccc2)CC1,x,x,x,-7%,x,x
CCCCSCC(=O)NC12CC3CC(CC(C3)C1)C2,x,x,x,6%,x,x
Cc1ccc(NC(=O)C(Cc2ccccc2)NC(=O)OCc2ccccc2)cc1C (centres undefined),0%,26%,u,-28%,i,5.8µM*
c1ccc(CNc2nc(-c3ccccn3)nc3ccccc23)cc1,13%,24%,u,0%,16µM*,i
CC(C)NC(=O)C1(C)Cc2c(-c3ccc(C(N)=O)cc3)ccnc2O1 (centres undefined),x,x,-1%,0%,i,i
NNc1nnc2c3cc(F)ccc3n(Cc3ccccc3)c2n1,u,u,32µM*,0%,u,i
CCOC(=O)c1[nH]c2cc(OC)c(OC)cc2c1NC(=O)CN(C)C1CCCCC1,10%,0%,4%[38.3 µM],0%,u,7.3µM*
CCn1nc(C)c(C(=O)Nc2cc(Oc3cc(C)cc(C)c3)cc([N+](=O)[O-])c2)c1C,23µM*,u,13%,-12%,18µM*,3.3µM*
O=C(Cc1c[nH]c2ccccc12)N1CCN(S(=O)(=O)c2cc(F)ccc2F)CC1,x,x,x,91%,x,x
CCCC(=O)N(CCc1ccc(OC)cc1)Cc1nc2ccccc2c(=O)[nH]1,5%,-2%,9%[38.3 µM],4%[57.4 µM],i,15µM*
CCN(c1ccccc1)S(=O)(=O)c1ccc(C(=O)Nc2nnc(-c3ccco3)o2)cc1,8%,23µM*,3%,-14%,i,i
CNC(=O)COC(=O)c1ccc([N+](=O)[O-])cc1Cl,-8%,-6%,1%,-7%,i,i
CCCc1ccc(C(=O)NNC(=O)c2ccc(Br)cc2)cc1,6%,2%,0%,-12%,i,u
CN(C)c1ccc(C=NNC(=S)Nc2ccc(F)cc2)cc1,21µM*,u,3%,u,i,i
Oc1ccc(C23CC4CC(CC(C4)C2)C3)cc1O,11%,23%,5%,u,i,i
Cc1ccc(CNC(=S)NC2CCC(C(C)(C)C)CC2)cc1 (centres undefined),u,-5%,3%,u,i,i
COc1ccccc1N1CCN(C(=O)CSc2nc3ccccc3[nH]2)CC1,-3%,-8%,-1%[38.3 µM],-20%,i,i
O=C1NC(C(=O)O)=CC(c2ccc(Br)cc2)N1 (centres undefined),x,x,x,-39%,x,x
COc1cccc(C2CC(=O)Nc3cc4c(cc32)CCC4)c1 (centres undefined),5.2µM*,8.2µM*,13%,0%,7.3µM*,5.8µM*
O=C(NC1CCN(Cc2ccccc2)CC1)c1cc2cc(Cl)ccc2[nH]1,x,x,x,-65%,x,x
O=C(NC1CCCCC1)N1Cc2[nH]cnc2C[C@H]1c1nc(-c2ccc3ccccc3c2)no1,x,x,x,10µM*,x,x
COc1cc2c(c(OC)c1)C(c1cccc(Cl)c1Cl)C1=C(CCCC1=O)N2 (centres undefined),x,x,x,-18%,x,x
CCOC(=O)c1[nH]c(C)c(C(=O)N2CCc3ccccc32)c1C,0.41µM*,0.52µM*,5%,i,0.33µM*,0.33µM*
N=c1c(S(=O)(=O)c2ccc(Br)cc2)cc2c(=O)n3ccccc3nc2n1CCN1CCOCC1,16µM*,u,3%,-12%,i,i
Cc1sc(NC(=O)c2cc(-c3ccc(Cl)cc3)nc3ccccc23)c(C(N)=O)c1C,18µM*,u,4%,u,i,i
